These results are taken from the supplement of paper PMC8728848.

Many of the other results were omitted from the sample, so the strongest signals are more common in it than they were.

Test in all cases: glycan array binding signal (z-score within array); higher = stronger binding
Holding throughout (details): glycan notation: IUPAC condensed, linker removed

Assay [1] has as its target Fuc(a1-2)[Gal(a1-3)]Gal. In short, it runs like this:
(§1)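 Arrays were curated from the Consortium for Functional Glycomics database, 3228 in total, and kept only where the protein sequence was available. Binding is expressed as a within-array Z-score. This score was averaged across arrays of the same protein sequence at different concentrations or buffers and across linkers, and negative values can be read as non-binding.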

Assay [2] concerns the target Fuc(a1-2)[Gal(a1-4)]Gal(b1-4)GlcNAc. In short, it runs like this: as §1
Assay [3] has as its target Fuc(a1-2)[GalNAc(a1-3)]Gal(b1-3)GlcNAc. In short, it runs like this: as §1
Assay [4] has as its target Fuc(a1-3)[Gal(b1-4)]GlcNAc(b1-4)Gal(b1-4)[Fuc(a1-3)]GlcNAc(b1-4)Gal(b1-4)[Fuc(a1-3)]GlcNAc. The method in brief:
as §1

Assay [5] concerns the target Gal(a1-3)Gal(b1-4)Glc. In short, it runs like this:
as §1

The target in assay [6] is Gal(a1-4)Gal(b1-4)GlcNAc. The method in brief:
as §1

For assay [7], the target named is Gal(b1-3)[Fuc(a1-4)]GlcNAc. The method in brief:
as §1

For assay [8], the target named is Gal(b1-3)[GlcNAc(b1-6)]GalNAc. The method in brief:
as §1

Assay [9] addresses GalNAc(b1-3)GalNAc. The method in brief:
as §1

Assay [10] concerns the target GalNAc(b1-4)GlcNAc. In short, it runs like this:
as §1

For assay [11], the target named is GlcNAc(b1-3)Gal. The method in brief: as §1
For assay [12], the target named is GlcNAc(b1-3)GalNAc. The method in brief:
as §1

In assay [13] the target is GlcNAc(b1-3)[GlcNAc(b1-6)]Gal(b1-4)GlcNAc. In short, it runs like this:
as §1

Assay [14] has as its target Neu5Ac(a2-3)Gal(b1-4)Glc. The method in brief: as §1
Assay [15] concerns the target Neu5Ac(a2-3)Gal(b1-4)GlcNAc(b1-3)Gal(b1-4)GlcNAc. In short, it runs like this: as §1
Assay [16] deals with Neu5Ac(a2-3)Gal(b1-4)GlcNAc(b1-3)Gal(b1-4)[Fuc(a1-3)]GlcNAc. In short, it runs like this:
as §1

Assay [17] has as its target Neu5Ac(b1-6)GalNAc. In short, it runs like this: as §1

B1: F17bG (Escherichia coli), Q47200 (protein)
chain: MTNFYKVFLAVFILVCCNISHAVVSFIGSTENDVGPSQGSYSSTHAMDNLPFVYNTGYNIGYQNANVWRIGGGFCVGLDGKVDLPVVGSLDGQSIYGLTEEVGLLIWMGDTNYSRGTAMSGNSWENVFSGWCVGNYLSTQGLSVHVRPVILKRNSSAQYSVQKTSIGSIRMRPYNGSSAGSVQTTVNFSLNPFTLNDTVTSCRLLTPSAVNVSLAAISAGQLPSSGDEVVAGTTSLKLQCDAGVTVWATLTDATTPSNRSDILTLTGASTATGVGLRIYKNTDSTPLKFGPDSPVKGNENQWQLSTGTETSPSVRLYVKYVNTGEGINPGTVNGISTFTFSYQ
For the molecule B1, the “glycan array binding signal (z-score)” value in [1] is -0.551; in assay [2], -0.657; in [3] it was -0.567; in [4], -0.507; in [5], -0.565; in [6], -0.527. The “glycan array binding signal (z-score)” value was -0.578 in [7]; 1.08 in [8]; 4.47 in [9]; -0.391 in assay [10]; 4.21 in assay [11]; 3.86 in assay [12]. The “glycan array binding signal (z-score)” value in assay [13] is 5.83; in assay [14] it was -0.498; in [15], 0.462; in assay [16], 0.05; in assay [17] it was -0.298.
